Compounds with a hit are over-represented: about 2.4% of the library has one in this group of screens.
D2 PAM-1 – HTS Assay for Positive Allosteric Modulators of the Human D2 Dopamine Receptor: Primary Screen for Potentiators; 340,000 tested, 0.34% active; potentiation, % at 10 µM; D(2) dopamine receptor (Homo sapiens), P14416; AID 485347, 2010; HEK293 T-REx D2, calcium flux, EC20 dopamine potentiation;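 active means potentiation over 3 SD above the plate norm, cut at about 30% in these data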
Target sequence (P14416 whole entry, looked up): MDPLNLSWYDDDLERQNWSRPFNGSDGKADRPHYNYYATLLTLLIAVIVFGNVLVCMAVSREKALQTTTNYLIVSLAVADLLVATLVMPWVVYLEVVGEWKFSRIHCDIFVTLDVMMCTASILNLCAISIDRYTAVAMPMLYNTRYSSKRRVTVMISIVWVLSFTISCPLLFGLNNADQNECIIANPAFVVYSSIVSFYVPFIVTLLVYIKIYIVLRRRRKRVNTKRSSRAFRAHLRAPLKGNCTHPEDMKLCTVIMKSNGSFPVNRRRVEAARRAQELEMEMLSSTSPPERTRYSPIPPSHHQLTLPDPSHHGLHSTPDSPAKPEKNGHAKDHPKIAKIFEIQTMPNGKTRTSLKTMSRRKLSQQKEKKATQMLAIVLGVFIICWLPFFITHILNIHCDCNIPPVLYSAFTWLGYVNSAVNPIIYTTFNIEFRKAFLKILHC
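Tetracycline-induced HEK293 T-REx cells force-coupled to calcium signalling expressed D2; compounds were pin-added after a 10 s baseline, read kinetically 180 s, then an EC20 dopamine challenge followed with a further 180 s calcium read.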
D2 antagonist – HTS Assay for Allosteric Antagonists of the Human D2 Dopamine Receptor: Primary Screen for Antagonists | HEK293 TREx D2 cells, calcium flux, dopamine EC80 | inhibition, % at 10 µM | 340,000 tested, 2% active; in the data active means inhibition above about 30%; inactive means below that, where a call was filed
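Antagonism is scored as inhibition of an EC80 dopamine-evoked calcium signal in a force-coupled, tetracycline-inducible HEK293 T-REx D2 line, with compound present 180 s before agonist.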
D2 PAM-2 – Beta-Arrestin HTS for Positive Allosteric Modulators of the Human D2 Dopamine Receptor: Potentiators; potentiation, % (no concentration beside the values); DiscoveRx D2 beta-arrestin cells, luminescence, 90 min; 100% = 57 uM dopamine signal; 360,000 tested, 0.23% active; D(2) dopamine receptor (Homo sapiens), P14416; AID 624464, 2012; in the data active means potentiation above about 50%; inconclusive means mostly about 30% to 49%
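PathHunter beta-arrestin assay in DiscoveRx D2 cells. Compounds were added with an EC20 of dopamine (50 nM final) for 90 min at 37 deg C. Luminescence was read 1 h after detection reagent, with 57 uM dopamine as the EC100 control.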
D2 ag-1 – HTS Assay for Allosteric Agonists of the Human D2 Dopamine Receptor: Primary Screen for Agonists; HEK293 T-REx D2 cells, calcium flux agonist mode; activation, % at 2 µM; 340,000 tested, 0.53% active; D(2) dopamine receptor (Homo sapiens), P14416;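 active means activation over 3 SD above normal in the single-dose calcium agonist read, cut at about 30% in these data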
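Agonism scored from kinetic calcium signal (1 read/sec, 180 s) following compound pin transfer, after a 10 s baseline. Cells: HEK293 Trex line expressing inducible D2 receptor coupled to calcium, dye-loaded after overnight culture at 30 C.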
D2 ag-2 – Beta-Arrestin HTS for Positive Allosteric Modulators of the Human D2 Dopamine Receptor: Agonists | D(2) dopamine receptor (Homo sapiens), P14416 | DiscoveRx PathHunter D2 beta-arrestin, luminescence, 90 min; 100% = 57 uM dopamine signal | activation, % (no concentration beside the values) | 360,000 tested, 0.084% active | AID 624465, 2012; in the data active means activation above about 40%; inconclusive means between about 15% and that limit
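Agonist mode: compounds alone added to overnight-plated D2 PathHunter cells for 90 min at 37 C, with 57 uM final dopamine (EC100) defining full response. Beta-arrestin recruitment detected by chemiluminescent reagent, read after 1 h at ambient temperature.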
Numbers stand for hits; i = inactive; ? = inconclusive; nt = not tested or not shown.

SMILES | D2 PAM-1 | D2 antagonist | D2 PAM-2 | D2 ag-1 | D2 ag-2
N#Cc1ccccc1NC(=O)C(=O)NCC(c1cccnc1)N1CCN(c2ccccc2)CC1 (configuration not stated) | i | nt | nt | i | nt
COc1ccccc1OCCC(=O)OCC(=O)Nc1ccc(Br)cc1 | i | 91 | i | i | i
CC(C)c1nnc(NC(=O)CCC(=O)Nc2ccc(F)cc2)s1 | i | i | i | i | i
COc1ccccc1N1CCN(CC(=O)N2N=CCC2c2ccccc2)CC1 (configuration not stated) | i | 41.7 | i | i | i
COc1cccc(CC2(CO)CCCN(Cc3ccccc3Cl)C2)c1 (configuration not stated) | i | i | i | i | i
Cc1ccc2c(c1C)OC(=O)CC2c1ccccc1 (configuration not stated) | i | i | i | i | i
CCOC(=O)/C(=C\C=C1/Sc2cc(OCC)c(OCC)cc2N1CC)C(C)=O | i | 65 | i | 100 | i
Cc1cccc(NC(=O)CCC2CCN(C(=O)C3CC=CCC3)CC2)c1 (configuration not stated) | i | i | i | i | i
Cc1cc2cc(CNC(=S)NCc3ccccc3)ccc2n1C | i | 44.9 | i | i | i
CCOC(=O)c1c(C)c(-c2ccccc2)n(CC(=O)NCc2cccc(OC)c2)c1C | i | nt | nt | i | nt
CC(C)CCNc1nc(N)c([N+](=O)[O-])c(NCC2CCCO2)n1 (configuration not stated) | i | i | i | 32.5 | i
N#CC[C@H](Cc1ccccc1)N1CCN(Cc2ccccc2)CCC1=O | i | i | i | i | i
CCc1nnc(NC(=O)c2ccc(-c3ccc(Cl)cc3)o2)s1 | i | i | i | i | i
CC(C)Cn1cnc2c(c(-c3ccccc3)c(-c3ccccc3)n2Cc2ccco2)c1=N | i | 46.4 | i | i | i
CC1CCCN(S(=O)(=O)c2ccc(S(=O)(=O)N3CCC4(CC3)OCCO4)cc2)C1 (configuration not stated) | i | 39.7 | i | i | i
COc1c(Br)cc(Br)cc1/C=N/NC(=O)c1ccncc1 | i | 93.5 | i | i | i
CC(C)(C)c1nn(-c2ccccc2)c2[nH]c(=O)c(C=O)cc12 | i | 38.8 | i | i | i
O=c1c2c(nc(NCCO)n1CC1CCCCC1)-c1ccccc1CC21CCCC1 | i | i | i | i | i
CC1CCc2c(sc(NC(=S)NC(=O)c3ccccc3)c2C#N)C1 (configuration not stated) | i | 37 | i | i | i
N#C/C(=C\c1ccc(F)c(Cl)c1)S(=O)(=O)c1ccccn1 | i | i | i | i | i
CC(C)(C)c1ccc(CC(=O)N2CCC2(C)C(=O)NS(=O)(=O)c2ccccc2Cl)cc1 (configuration not stated) | nt | nt | i | nt | i
CCCN1C(=O)CSC1=Nc1ccccc1 | i | i | i | i | i
CC1(C)CC(=O)CC2(C1)NCC(c1ccccc1)c1c2[nH]c2ccccc12 (configuration not stated) | i | 31.4 | i | i | i
COc1ccc([C@H]2CC(=O)C=C(c3ccc(C)c4ccccc34)C2)cc1 | i | i | i | i | i
Cc1ccc(S(=O)(=O)c2nnn3c2nc(NCCCN2CCCC2=O)c2ccccc23)cc1C | i | i | i | i | i
SMILES | D2 PAM-1 | D2 antagonist | D2 PAM-2 | D2 ag-1 | D2 ag-2
C=CCSc1nnc2c(n1)OC(c1cccnc1)N(C(C)=O)c1ccccc1-2 (configuration not stated) | i | i | i | i | i
CCCCn1c(N)c(N(CCOC)C(=O)CCS(=O)(=O)c2ccc(C)cc2)c(=O)[nH]c1=O | nt | nt | i | nt | i
CN(C)c1ccc(/C=C/C(=O)c2ccc3c(c2)OCO3)cc1 | i | i | i | 68.4 | i
CC12CCC(=O)N1c1ccccc1C(=O)N2c1ccccc1 (configuration not stated) | 34.5 | i | i | i | i
Cc1n[nH]c(=S)n1/N=C/c1ccc(OCc2ccc(Cl)cc2Cl)cc1 | i | 31.3 | i | i | i
Oc1ccc(C(=Nc2ccccc2)c2ccccc2)c(O)c1 | nt | nt | i | nt | i
COc1cccc2cc(C(=O)NCCc3ccccc3)oc12 | nt | nt | i | nt | i
